# PG9 binder: small molecules binding HIV-1 gp120 antibody PG9. TR-FRET gp120-PG9 antibody binding. inhibition, % at 6.7 µM. actives 0.43% (n = 360,000); in the data active = inhibition above about 8.5%
# proKLK7 act: proKLK7 (human) activation, primary screen | actives 0.9% (n = 370,000) | P49862 | purified proKLK7, EDANS-DABCYL substrate fluorescence; 100% is mature enzyme control, 0% vehicle | activation, % at 7 µM;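 active = activation above the mean of all tested compounds plus 3 SD, computed per campaign excluding outliers beyond control limits, cut at about 13% in these data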
# Target sequence (P49862 whole entry, looked up): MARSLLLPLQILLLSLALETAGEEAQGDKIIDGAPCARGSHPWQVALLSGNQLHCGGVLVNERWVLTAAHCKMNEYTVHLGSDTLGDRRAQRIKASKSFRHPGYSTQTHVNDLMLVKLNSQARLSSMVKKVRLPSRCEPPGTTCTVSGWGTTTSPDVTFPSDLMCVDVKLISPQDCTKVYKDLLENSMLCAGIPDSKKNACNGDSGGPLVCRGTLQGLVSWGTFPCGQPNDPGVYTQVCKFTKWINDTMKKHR
# PP5 inh: blocks human protein phosphatase 5 activity | inhibition, % at 6.7 µM | P53041 | actives 0.18% (n = 320,000) | AID 1987 | purified PP5c, OMFP substrate fluorescence;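 active = inhibition above the campaign's mean inhibition across all tested compounds plus 3 SD, cut at about 9.5% in these data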;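 also: 0% = DMSO only and 100% = 100 µM cantharidin control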
# PP1 counter: PP1-alpha (human) inhibition in PP5 counter-screen; actives 0.9% (n = 320,000); purified PP1alpha, OMFP fluorescence; inhibition, % at 6.7 µM;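 active = inhibition above the mean inhibition of all tested compounds plus 3 SD, computed separately for each screening campaign, cut at about 15% in these data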
# Target sequence (P62136 whole entry, looked up): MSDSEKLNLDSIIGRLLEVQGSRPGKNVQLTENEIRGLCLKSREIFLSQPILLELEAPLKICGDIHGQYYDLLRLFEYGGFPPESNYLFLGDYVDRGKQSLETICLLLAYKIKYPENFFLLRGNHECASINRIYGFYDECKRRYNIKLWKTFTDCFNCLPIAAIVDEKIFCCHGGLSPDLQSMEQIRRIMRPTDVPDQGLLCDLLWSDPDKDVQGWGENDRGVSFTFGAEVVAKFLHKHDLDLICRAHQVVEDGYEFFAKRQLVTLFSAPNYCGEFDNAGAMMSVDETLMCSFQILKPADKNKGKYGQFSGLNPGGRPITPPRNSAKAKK
# JMJD2C inh: blocks human GASC-1 demethylase activity. Q9H3R0. inhibition, % at 2.35 µM. GST-JMJD2C(1-420) H3K9me3 demethylation, DELFIA europium. actives 0.069% (n = 330,000);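 active = more than half of a compound's replicate wells show inhibition beyond 50%, single wells judged on their own value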;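 also: signal counts dimethyl H3K9 product captured on neutravidin plate; 0% = median of DMSO wells and 100% = 0.3 times that DMSO median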
# NR1D1 modulator: Rev-erb alpha (human) modulation | actives 0.79% (n = 370,000) | activity, % at 10 µM | Rev-erbα–FITC-DNA binding, fluorescence polarization, 90 min;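 active = activity above about 14%, limit read from the data; passing the limit was not always enough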;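 also: 0% = DMSO wells with 35 nM protein and 100% = DMSO wells with 750 nM protein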
# PP1 inh confirm: confirmation of human PP1 phosphatase inhibitors; shares compounds with PP1 counter; inhibition, % at 6.7 µM; purified PP1alpha, OMFP substrate fluorescence; actives 52% (n = 1,900);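 active = mean PP1 inhibition above a set limit taken from the earlier primary screen, cut at about 15% in these data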
# PP5 counter: counter-screen for PP1 inhibitors: human PP5 phosphatase inhibition; shares compounds with PP1 counter; purified PP5c, OMFP fluorescence; inhibition, % at 6.7 µM; actives 4% (n = 1,900);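 active = mean PP5 inhibition over triplicate wells above about 9.5% taken from the earlier PP1 screen, limit read from the data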
# Active calls of the source: *; . = no result given. Compounds with a hit are over-represented: about 2.8% of the library has one in this group of screens.
SMILES,PG9 binder,proKLK7 act,PP5 inh,PP1 counter,JMJD2C inh,NR1D1 modulator,PP1 inh confirm,PP5 counter
COCCCN1C(=O)[C@H](CC(=O)NCCc2ccccc2OC)[C@]2(C(=O)OC)CCCCC=C12,.,0,.,.,.,-2,.,.
COc1cccc(CNC(=O)c2ccc(COc3ccccc3)cc2)c1,-4,0,5,-2,7,5,.,.
O=C(O)CCc1cc(I)c(Oc2ccc(O)c(I)c2)c(I)c1,.,.,.,.,10,.,.,.
O=C(O)C1C2CCC(O2)C1C(=O)Nc1ccc(F)c(Cl)c1 (stereo not drawn),-2,0,71*,66*,-12,0,10,19*
O=C1/C(=C/c2ccccc2Cl)SC(=S)N1CCCC(=O)N(CCO)c1ccccc1,-2,1,1,18*,-6,4,15,5
C=CCn1c(SCC(=O)O)nnc1-c1ccco1,.,0,.,.,.,0,.,.
CCCCC1=CC2=CC(=O)C(C)(O)C(=O)C2=CO1 (stereo not drawn),.,.,1,19*,7,.,11,-3
COc1ccc(C[C@H]2CN3C(=NC[C@@H]3Cc3ccccc3)N2CCNC(=O)c2ccc(C)c(Br)c2)cc1,.,.,-1,22*,0,.,-7,-2
Cc1cccc(N2C(=O)C(O)=C(C(=O)c3cccs3)C2c2cccc(Oc3ccccc3)c2)n1 (stereo not drawn),0,0,0,25*,-3,0,25*,-2
CCOc1cccc(-c2nn3c(-c4cccc(C)c4)nnc3s2)c1,.,0,.,.,.,7,.,.
C[C@]12C=CC(=O)C=C1CC[C@@H]1C2=CC[C@]2(C)[C@@H](C(=O)CN3CCN(c4cc(N5CCCC5)nc(N5CCCC5)n4)CC3)CC[C@@H]12,-1,-1,13*,26*,-24,-1,50*,25*
Fc1cccc(CSc2ccc3nnc(-c4ccccn4)n3n2)c1,-2,0,2,18*,1,4,1,-5
Cc1nc(-c2ccccn2)nc(N(C)c2ccccc2)c1Cl,0,0,1,27*,10,5,23*,-4
Fc1ccc2nc(Nc3nc4cc5c(cc4s3)OCO5)sc2c1,0,-1,-1,8,3,12,.,.
CCc1ccc([C@@H]2CC=C(C(=O)O)[C@H](c3ccc(Cl)cc3)N2S(=O)(=O)c2ccc(C)cc2)cc1,0,-1,3,19*,5,-4,12,0
COc1ccc2[nH]c(=O)c(CN(CCO)S(=O)(=O)c3c(C)ccc4nsnc34)cc2c1,1,0,2,55*,4,-1,0,0
O=C(Nc1nnc(C2=COCCO2)o1)c1ccc(Cc2ccccc2)cc1,-2,0,0,22*,-4,-6,20*,-1
CCOC(=O)C1=C(O)C(=O)NC(c2ccccc2)=C(OCC)C1,1,-4,1,-1,-3,6,.,.
Cc1cc(N2C(=O)C(O)=C(C(=O)c3ccco3)C2c2ccc([N+](=O)[O-])cc2)no1 (stereo not drawn),0,0,3,4,6,7,.,.
COC(=O)c1sc(N)c(C(=O)OC)c1COC(=O)C1CC(=O)N(Cc2ccco2)C1 (stereo not drawn),-1,0,2,18*,-24,-3,-3,-2
CC1(C)Oc2ccc3ccc(=O)oc3c2[C@H](O)[C@H]1O,0,2,2,-1,5,6,.,.
COCc1cc(N2CCN(C(=O)OC(C)(C)C)C[C@H]2C)ccc1N1CCN(Cc2ccccc2)[C@H](C)C1,-1,1,.,.,.,8,.,.
N#C/C(=C(/O)c1ccc(Cl)c([N+](=O)[O-])c1)c1nc2ccccc2[nH]1,0,0,4,20*,-1,-6,14,-1
CC(C)Oc1cccc(-c2csc(N3CCC(C(N)=O)CC3)n2)c1,.,.,.,.,.,-2,.,.
CN(C)c1ccc(N=Nc2ccc(S(N)(=O)=O)cc2)cc1,-1,0,4,20*,11,-27,13,-4
SMILES,PG9 binder,proKLK7 act,PP5 inh,PP1 counter,JMJD2C inh,NR1D1 modulator,PP1 inh confirm,PP5 counter
CC1(C)CC(NCCN2CCN(C3=CC(=C(C#N)C#N)CC(C)(C)C3)CC2)=CC(=C(C#N)C#N)C1,0,0,1,-1,-1,1,.,.
O=C(Nc1cccc(F)c1)OCCN1CCCC12CCC(c1ccccc1)CC2 (stereo not drawn),.,.,.,.,.,-4,.,.
Clc1ccc(-n2c(Cc3cccs3)nnc2SC/C=C/c2ccccc2)cc1,.,0,.,.,.,-1,.,.
CCCCCCCCN1C(=O)[C@@H](CC(=O)NCC2CCCCC2)C[C@@]2(C(=O)OC)C1=C[C@H](COCc1ccccc1)O[C@@H]2C,.,0,.,.,.,2,.,.
COc1ccc2c(c1)[C@@]1(NCCc3c1[nH]c1ccc(OC)cc31)C(=O)N2C,.,0,.,.,.,3,.,.
C=CCCC1CN(Cc2ccc(OC)cc2)S(=O)(=O)c2c(cccc2N2CCCC2)O1 (stereo not drawn),0,-1,.,.,.,0,.,.
CC1Nc2ncnc(N3CCc4ccccc4C3)c2N(Cc2ccc(Br)cc2)C1=O (stereo not drawn),-1,0,4,23*,59,-3,19*,0
CC1(C)Cc2c(C#N)c(N3CCN(C(=O)c4ccco4)CC3)nc(-c3ccco3)c2CS1,2,0,6,19*,-7,-2,3,-3
CC1(C)OC(=O)C2=C(CC(CCc3ccccc3)OC2c2ccc(F)cc2)O1 (stereo not drawn),1,0,.,.,.,-1,.,.
COC(=O)c1ccc(S(=O)(=O)N2CCC(NC(=O)CCc3ccccc3)CC2)cc1,.,0,.,.,.,1,.,.
CC(=O)Nc1ccc(NC(=O)CSc2nnc(-c3cc4ccccc4o3)n2C)cc1,-1,0,0,-1,8,3,.,.
O=C(O)C1C2CCC(O2)C1C(=O)Nc1cnn(Cc2ccccc2)c1 (stereo not drawn),-3,1,41*,24*,4,3,7,18*
Cc1nnc(NC(=O)c2ccc(S(=O)(=O)N3CC(C)CC(C)C3)cc2)o1 (stereo not drawn),2,0,1,22*,3,2,8,0
Cc1cc(-c2nnc3n2N=C(c2ccc(-c4ccccc4)cc2)CS3)n[nH]1,2,0,0,34*,.,-1,23*,-1

# Screens: PubChem, several laboratories
